Measurements: PubChem BioAssay
Inconclusive results are not listed. Calls of active or inactive are those of the source.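 Rule for the calls, unless noted: active = RAM network inhibition above 8.4% in each of two replicates, 3 SD over the compound average; inconclusive = above 8.4% inhibition in only one replicate; inactive = 8.4% inhibition or less in each replicate.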

Legend:
[1] = reducers of endogenous Her2 protein level, primary screen, SKBR3 breast tumor cells, AlphaScreen, ATP viability (AID 461;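 active = Her2 level under about 52% in both replicate screens, with viability over 70% of control, limit read from the data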;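 for Her2 level: lower value means less Her2 protein in the cells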;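 for viability: percent of carrier control wells set as 100% viability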); settings: 18-24 h, measured here: SKBR3 viability, ATP luminescence, at 10 µM
[2] = target: Receptor tyrosine-protein kinase erbB-2 (Homo sapiens) (UniProt P04626); assay: as above; settings: 18-24 h, at 10 µM, stronger effect = lower value
Chain of Receptor tyrosine-protein kinase erbB-2 (Homo sapiens) (P04626 whole entry, looked up): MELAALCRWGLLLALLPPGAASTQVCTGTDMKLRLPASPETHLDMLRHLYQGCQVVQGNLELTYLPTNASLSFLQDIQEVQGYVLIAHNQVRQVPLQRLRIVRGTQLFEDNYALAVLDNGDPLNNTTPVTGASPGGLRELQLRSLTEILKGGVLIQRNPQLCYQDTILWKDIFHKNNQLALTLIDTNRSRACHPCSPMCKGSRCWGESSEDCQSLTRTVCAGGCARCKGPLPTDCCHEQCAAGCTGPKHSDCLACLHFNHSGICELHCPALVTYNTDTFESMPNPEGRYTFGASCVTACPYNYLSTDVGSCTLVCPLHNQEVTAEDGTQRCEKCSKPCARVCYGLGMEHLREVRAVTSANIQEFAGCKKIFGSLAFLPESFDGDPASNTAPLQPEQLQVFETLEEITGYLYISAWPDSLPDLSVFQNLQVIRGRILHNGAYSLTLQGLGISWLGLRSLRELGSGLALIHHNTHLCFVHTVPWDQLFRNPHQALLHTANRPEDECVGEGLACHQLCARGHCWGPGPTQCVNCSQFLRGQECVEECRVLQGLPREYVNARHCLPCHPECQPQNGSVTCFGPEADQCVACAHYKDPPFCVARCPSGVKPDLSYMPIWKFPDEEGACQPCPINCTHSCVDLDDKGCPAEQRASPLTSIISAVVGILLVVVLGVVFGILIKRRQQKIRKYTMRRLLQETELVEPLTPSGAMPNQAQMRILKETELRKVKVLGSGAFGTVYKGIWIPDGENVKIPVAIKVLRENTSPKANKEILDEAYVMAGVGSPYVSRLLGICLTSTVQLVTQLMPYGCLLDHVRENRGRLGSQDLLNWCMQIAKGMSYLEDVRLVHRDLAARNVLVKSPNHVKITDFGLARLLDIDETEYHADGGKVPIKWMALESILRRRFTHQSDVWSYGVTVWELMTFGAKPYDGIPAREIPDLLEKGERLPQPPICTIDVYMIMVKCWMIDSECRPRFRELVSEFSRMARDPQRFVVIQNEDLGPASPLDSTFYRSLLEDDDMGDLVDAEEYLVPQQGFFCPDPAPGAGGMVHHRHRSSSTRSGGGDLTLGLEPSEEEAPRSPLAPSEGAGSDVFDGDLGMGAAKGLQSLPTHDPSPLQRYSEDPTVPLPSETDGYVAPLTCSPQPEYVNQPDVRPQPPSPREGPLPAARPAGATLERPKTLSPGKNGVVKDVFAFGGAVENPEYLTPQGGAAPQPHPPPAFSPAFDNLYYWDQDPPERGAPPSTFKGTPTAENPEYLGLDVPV

[3] = SK-BR-3 cell growth inhibitors, pilot screen, 24 h, human (AID 572;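 active = viability at or below 10% of carrier control in both of two separate runs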;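 note: compound exposure lasted between 18 and 24 h rather than exactly 24 h; 100% = carrier-treated control wells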); settings: SK-BR-3 viability, CellTiter-Glo luminescence, at 10 µM, stronger effect = lower value
[4] = HUVEC growth inhibition – cell-based, human, primary screen (AID 575;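 active = viability at or below 30% in both replicate assays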;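 note: 100% = median of untreated cell wells with 0.1% DMSO on each plate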); settings: HUVEC proliferation, CellTiter-Glo luminescence, 72 h; at 10 µM; stronger effect = lower value
[5] = growth inhibitors of H69AR lung tumor, primary screen, human, duplicate replicates (AID 580;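 active = viability at or under a set limit in both replicates, limit being median viability minus 3 SD, cut at about 48% in these data, passing the limit was not always enough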;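 note: 100% = mean luminescence of untreated wells and 0% = no signal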); settings: H69AR lung tumor cells viability, ATP luminescence, 72 h; at 10 µM; stronger effect = lower value
[6] = 384-well plate pilot, post-Golgi transport modulator project, inhibition of yeast transport mutant growth (AID 636; in the data active = inhibition above about 31%); settings: absorbance 615 nm, about 18 h, stronger effect = higher value
[7] = growth suppression of yeast trafficking mutant, preliminary HTS, modulators of trafficking downstream of Golgi apparatus project, 1536-format plate, OD 615 nm (AID 637; in the data active = inhibition above about 30%); settings: yeast transport mutant growth, absorbance 615 nm, 18 h; stronger effect = higher value
[8] = OD615 S. cerevisiae growth inhibition, permissive medium, pilot counter-assay, permissive growth control for S. cerevisiae lifespan shortening project (AID 705;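 active = growth inhibition above 25% in both replicates, a cutoff set 3 SD above the mean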); settings: OD615, 24 h, at 10 µM, stronger effect = higher value
[9] = Restrictive medium S. cerevisiae growth inhibition, OD615, pilot screen of yeast lifespan reduction project, restrictive growth control (AID 706;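 active = growth inhibition above a set limit, 3 SD over mean compound inhibition, in both replicates, cut at about 43% in these data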;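 note: modified DeaD lifespan yeast strain shifted to restrictive glucose medium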); settings: OD615, 48 h, at 10 µM, stronger effect = higher value
[10] = viability gain of MRP-1-high H69AR cells under doxorubicin, pilot screen, MRP-1 activator project, CellTiter-Glo, duplicate (AID 807;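 active = viability increase at or above a cutoff of the median across tested compounds plus 3 SD, cut at about 8.5% in these data, passing the limit was not always enough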;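 note: compound pretreatment 18-22 h then 72 h combined with doxorubicin; 0% = doxorubicin alone and 100% = vehicle without doxorubicin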); settings: H69AR viability with doxorubicin, CellTiter-Glo luminescence; at 10 µM; stronger effect = higher value
[11] = growth suppression of beta-catenin knockout HCT116, pilot screen, human colon tumor cells (AID 823;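 active = cell viability at or below a set limit in both duplicate runs, the limit being the all-compound median minus 4 SD, cut at about 23% in these data, passing the limit was not always enough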;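 note: 0% = wells killed by 20 µM Hyamine and 100% = untreated DMSO cell wells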); settings: CellTiter-Glo, 60 h, at 10 µM, stronger effect = lower value
[12] = growth suppression of PTEN-deleted HCT116, pilot screen, cell-based, HCT116 clonal line, CellTiter-Glo (AID 824;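 active = viability at or below 27.92% in each of two runs, the all-compound median minus 4 SD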;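 note: 0% = 20 µM Hyamine control and 100% = vehicle cell control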); settings: 60 h, at 10 µM, stronger effect = lower value
[13] = inhibitors of the yeast RAM network, pilot screen, dse1pr::URA3 reporter, 5-FOA selection (AID 869;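 active = inhibition over a set limit, the all-compound mean plus 3 SD, in both replicate runs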;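 note: 0% = DMSO wells with no growth and 100% = 10 µM 1-NA-PP1 with full growth; RAM network block rescues cells from 5-FOA so hits raise OD615 growth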); settings: S. cerevisiae dse1pr::URA3 5-FOA growth, OD615, 2 d; at 10 µM; stronger effect = higher value; strain carries analog-sensitive mutant Cbk1 kinase
[14] = RAM signaling pathway blockade in yeast – S. cerevisiae, Pdr1DBD-CYC8 efflux-inhibited sensitized strain, primary screen (AID 1298);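 note: 0% = DMSO untreated cells without growth and 100% = 10 µM 1-NA-PP1 full growth; higher means more yeast growth rescued from 5-FOA killing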; settings: S. cerevisiae cbk1-as DSE1-URA3 strain, 5-FOA growth OD615, 2 d; at 50 µM; stronger effect = higher value
[15] = reversal of MRP1-mediated doxorubicin resistance, pilot screen, H69AR cells, doxorubicin co-treatment (AID 601;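 active = viability loss from added drug above about 55%, and viability with drug at most 40%, in both replicates, limit read from the data, passing the limit was not always enough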); settings: CellTiter-Glo, 72 h, at 10 µM; for differential viability (reversal): stronger effect = higher value
[16] = H69AR cells + 2 uM doxorubicin, measured here: viability with 2 uM doxorubicin, stronger effect = lower value
[17] = H69AR cells, compound alone cytotoxicity

Row | Structure (SMILES) | viability [1] [%] | Her2 level [2] | viability [3] | viability [4] | viability [5] | inhibition [6] | inhibition [7] | growth inhibition [8] | growth inhibition [9] | viability increase [10] | viability [11] | viability [12] | inhibition [13] | RAM network inhibition [14] | differential viability (reversal) ([15]; H69AR cells + 2 uM doxorubicin) | viability [15, 16] [%] | viability [15, 17] [%]
1 | O=c1[nH]c2ccc(Br)cc2c(-c2ccccc2)c1N1CCOCC1 | 91 | 111% (inactive) | 91% (inactive) | 60.1% (inactive) | 75.7% (inactive) | 0% (inactive) | 2% (inactive) | -12.5% (inactive) | -15.8% (inactive) | -3.63% (inactive) | 92.7% (inactive) | 75.2% (inactive) | 1.29% (inactive) | 0% (inactive) | – | – | –
2 | CC1CC(C)CN(Cc2nc3c(c(=O)n(C)c(=O)n3C)n2Cc2ccccc2Cl)C1 (centres undefined) | 87.5 | 104% (inactive) | 87.5% (inactive) | 97.8% (inactive) | 89.5% (inactive) | -3.2% (inactive) | 0.67% (inactive) | 2.67% (inactive) | -4.42% (inactive) | -1.15% (inactive) | 102% (inactive) | 97.8% (inactive) | 0.655% (inactive) | 3.22% (inactive) | – | – | –
3 | Clc1ss/c(=N\c2ccccn2)c1Cl | 100 | 77% (inactive) | 100% (inactive) | 77.8% (inactive) | 76.6% (inactive) | -9.18% (inactive) | 2.06% (inactive) | 3.12% (inactive) | 19.3% (inactive) | -5.42% (inactive) | – | 96.8% (inactive) | 1.77% (inactive) | 3.89% (inactive) | 4.38% (inactive) | 72.3 | 76.6
4 | CC1CCc2nn(CC(=O)N3CCN(C(=O)c4ccco4)CC3)cc2C1 (centres undefined) | 79.5 | 95.5% (inactive) | 79.5% (inactive) | 119% (inactive) | 91.6% (inactive) | 0% (inactive) | 2.67% (inactive) | -0.485% (inactive) | 5.38% (inactive) | – | 104% (inactive) | 97.9% (inactive) | 3.15% (inactive) | 7.21% (inactive) | 11.8% (inactive) | 79.8 | 91.6
5 | COCCn1c(SCC(=O)N2CCc3ccccc32)nc2c(c1=O)SC(C)C2 (centres undefined) | 77 | 104% (inactive) | 77% (inactive) | 67.8% (inactive) | 78.8% (inactive) | -3.87% (inactive) | -2% (inactive) | 6.33% (inactive) | 13.2% (inactive) | -2.72% (inactive) | 94.1% (inactive) | 94.3% (inactive) | 0.465% (inactive) | 6.03% (inactive) | – | – | –
6 | Cc1ccc(C)c(N2CCN(C(=O)c3cc4ccccn4n3)CC2)c1 | 91 | 85% (inactive) | 91% (inactive) | 90.1% (inactive) | 99.8% (inactive) | -4.74% (inactive) | 8.33% (inactive) | -8.86% (inactive) | 0.2% (inactive) | -2.11% (inactive) | 91.7% (inactive) | 92.5% (inactive) | 0.805% (inactive) | 10.8% (inactive) | – | – | –
7 | Cc1c(C(=O)Nc2nnc(C(F)(F)F)s2)oc2ccccc12 | 91.5 | 81.5% (inactive) | 91.5% (inactive) | 51% (inactive) | 84.8% (inactive) | -6% (inactive) | -3.33% (inactive) | -4.23% (inactive) | 13.6% (inactive) | – | – | 65.5% (inactive) | 2.56% (inactive) | 4.2% (inactive) | -8.24% (inactive) | 93.1 | 84.8
8 | Cc1ccc2oc(=O)c3cnn(CC(=O)N4CCCCC4C)c3c2c1 (centres undefined) | 91.5 | 108% (inactive) | 91.5% (inactive) | 103% (inactive) | 89.2% (inactive) | -0.27% (inactive) | 2.62% (inactive) | -9.82% (inactive) | -6.86% (inactive) | -3.34% (inactive) | 84.1% (inactive) | 87.1% (inactive) | 3.4% (inactive) | 0.87% (inactive) | – | – | –
9 | Cc1noc(/C=C/N(C)C)c1S(=O)(=O)N1CCCC(C(=O)N2CCCCC2)C1 (centres undefined) | 84 | 97% (inactive) | 84% (inactive) | 95.9% (inactive) | 97.3% (inactive) | 1.07% (inactive) | -7.21% (inactive) | 4.08% (inactive) | 5.73% (inactive) | – | 87.4% (inactive) | 85.2% (inactive) | 1.34% (inactive) | 5.03% (inactive) | -3.44% (inactive) | 101 | 97.3
10 | CC(C)CC1NC2(C(=O)N(C)c3ccccc32)C2C(=O)N(C(C)C)C(=O)C12 (centres undefined) | 86.5 | 110% (inactive) | 86.5% (inactive) | 83.3% (inactive) | 99.1% (inactive) | -1.73% (inactive) | -0.33% (inactive) | 4.83% (inactive) | 6.6% (inactive) | -1.13% (inactive) | 103% (inactive) | 103% (inactive) | 1.11% (inactive) | 2.88% (inactive) | – | – | –
11 | CNC(=O)c1ccsc1NC(=O)CN1C(=O)CCC1=O | 90 | 94% (inactive) | 90% (inactive) | 96.8% (inactive) | – | -3.47% (inactive) | -0.67% (inactive) | -11.5% (inactive) | 0.46% (inactive) | -6.24% (inactive) | 104% (inactive) | 98.9% (inactive) | 1.65% (inactive) | 1.73% (inactive) | -22.5% (inactive) | 80.5 | 58
12 | Cc1ccccc1Cn1nc(C)c(NC(=O)c2noc3c2CCc2ccccc2-3)c1C | 126 | 61% (inactive) | 126% (inactive) | – | 98.4% (inactive) | 5.77% (inactive) | -2.17% (inactive) | -6.68% (inactive) | 1.82% (inactive) | 10.6% (active) | 79.5% (inactive) | 85.2% (inactive) | 1.23% (inactive) | 6.54% (inactive) | 14% (inactive) | 84.4 | 98.4
13 | CC1(C)CC2CC(C)(CN2S(=O)(=O)c2ccc(N)cc2)C1 (centres undefined) | – | – | 120% (inactive) | 99.6% (inactive) | 89.4% (inactive) | -8.93% (inactive) | -8.36% (inactive) | -0.15% (inactive) | 8.29% (inactive) | -2.62% (inactive) | 88% (inactive) | 87.6% (inactive) | 0.505% (inactive) | 9.14% (inactive) | 8.43% (inactive) | 80.9 | 89.4
14 | Cc1cc(NC(=O)CSc2nc3c(c(-c4cccnc4)c2C#N)CCC3)no1 | – | – | 65% (inactive) | 111% (inactive) | 90.9% (inactive) | -5.6% (inactive) | -3.09% (inactive) | 2.25% (inactive) | 1.02% (inactive) | 0.51% (inactive) | 101% (inactive) | 98.5% (inactive) | 1.75% (inactive) | 5.05% (inactive) | 6.63% (inactive) | 84.3 | 90.9
15 | CN(C)c1ccc(NC(=O)Cn2cc3c(n2)CCCC3)cc1 | 77.5 | 67% (inactive) | 77.5% (inactive) | – | 74% (inactive) | -4.13% (inactive) | -5% (inactive) | 11.9% (inactive) | 13.9% (inactive) | -2.45% (inactive) | 64.2% (inactive) | 62% (inactive) | 2% (inactive) | 1.84% (inactive) | -10.1% (inactive) | 84.1 | 74
16 | CCOc1ccc(N(CC(=O)Nc2cccc(OC)c2)S(=O)(=O)c2c(C)noc2C)cc1 | 91.5 | 95% (inactive) | 91.5% (inactive) | 72.4% (inactive) | – | -4.4% (inactive) | -7.38% (inactive) | -11.5% (inactive) | 3.05% (inactive) | -4.75% (inactive) | 71.8% (inactive) | 70.9% (inactive) | -0.41% (inactive) | 4.24% (inactive) | -16.7% (inactive) | 76.3 | 59.6
17 | CCOc1ccccc1NC(=O)C1CCCN(S(=O)(=O)c2cccc3cccnc23)C1 (centres undefined) | 108 | 94.5% (inactive) | 108% (inactive) | – | 78.1% (inactive) | -6.13% (inactive) | 1.67% (inactive) | -4.4% (inactive) | -21% (inactive) | -3.58% (inactive) | 76.2% (inactive) | 71.9% (inactive) | 1.14% (inactive) | 4.95% (inactive) | -11.7% (inactive) | 89.8 | 78.1
18 | Cc1cccc(N(CC(=O)N2CCCC2)S(=O)(=O)c2ccccc2)c1C | – | – | 106% (inactive) | 112% (inactive) | 88.5% (inactive) | -2.27% (inactive) | 1.82% (inactive) | -1.1% (inactive) | 4.24% (inactive) | -1.18% (inactive) | 93.9% (inactive) | 93.6% (inactive) | 2.05% (inactive) | 3.22% (inactive) | -0.32% (inactive) | 88.8 | 88.5
19 | COc1ccccc1S(=O)(=O)Cc1ccc(C(=O)NCCN2CCCCCC2)o1 | 71 | 102% (inactive) | – | 97.5% (inactive) | 102% (inactive) | -0.9% (inactive) | -1.33% (inactive) | 2.4% (inactive) | -14.5% (inactive) | -2.82% (inactive) | 104% (inactive) | 104% (inactive) | 1.38% (inactive) | 7.66% (inactive) | 11.8% (inactive) | 90 | 102
20 | CN(C)c1ccc(C(=O)Nc2nnc(-c3ccc(Cl)cc3)o2)cc1 | 92 | 75.5% (inactive) | 92% (inactive) | 13.4% (active) | – | 29.9% (inactive) | 21.5% (inactive) | 5.56% (inactive) | -19.4% (inactive) | -3.93% (inactive) | 26.8% (inactive) | 25.2% (active) | 1.5% (inactive) | 2.45% (inactive) | -33.4% (inactive) | 81.2 | 47.8
